Source: PubChem BioAssay (EPA / NIEHS)
Active and inactive are the calls of the source. The calls were made as follows: active = hit-call score of the fitted dose curve at least 0.9, where 1 is the maximum; inactive = score below 0.9.

molecular target: Nuclear respiratory factor 1 (Homo sapiens) (UniProt Q16656); assay: ATG_NRF1_CIS: Attagene CIS-FACTORIAL HepG2 Assay for human Nuclear Respiratory Factor 1 (NRF1) Orphan Gene (AID 2282987); settings: HepG2 NRF1 cis-element reporter, Attagene multiplex; actives raise or lower the signal
Sequence (Q16656 whole entry, looked up): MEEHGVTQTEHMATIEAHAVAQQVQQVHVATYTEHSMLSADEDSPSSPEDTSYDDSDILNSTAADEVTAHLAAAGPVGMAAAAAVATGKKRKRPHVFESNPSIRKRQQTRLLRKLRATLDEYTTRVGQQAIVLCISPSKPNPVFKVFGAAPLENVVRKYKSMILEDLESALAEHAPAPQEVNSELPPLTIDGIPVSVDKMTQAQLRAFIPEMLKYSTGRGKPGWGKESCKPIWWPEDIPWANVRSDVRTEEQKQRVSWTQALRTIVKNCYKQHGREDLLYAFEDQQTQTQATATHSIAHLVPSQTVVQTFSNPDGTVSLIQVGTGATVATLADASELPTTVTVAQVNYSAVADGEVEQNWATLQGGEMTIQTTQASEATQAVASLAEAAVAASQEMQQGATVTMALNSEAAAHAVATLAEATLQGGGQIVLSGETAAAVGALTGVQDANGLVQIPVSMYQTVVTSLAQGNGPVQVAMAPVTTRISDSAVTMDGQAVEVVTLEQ
Method: ATG_CIS is a cell-based, multiplexed-readout assay that uses HepG2, a human liver cell line, with measurements taken at 24 hours after chemical dosing in a 24-well plate.ATG_NRF1_CIS is one of 52 assay component(s) measured or calculated from the ATG_CIS assay. It is designed to make measurements of mRNA induction, a form of inducible reporter, as detected with fluorescence intensity signals by Reverse transcription polymerase chain reaction (RT-PCR) and Capillary electrophoresis technology.Data from the assay component ATG_NRF1_CIS was analyzed into 1 assay endpoint. This assay endpoint, ATG_NRF1_CIS, was analyzed with bidirectional fitting relative to DMSO as the negative control and baseline of activity. Using a type of inducible reporter, measures of mRNA for gain or loss-of-signal activity can be used to understand the reporter gene at the transcription factor-level as they relate to the gene NRF1. Furthermore, this assay endpoint can be referred to as a primary readout, because this assay has produced multiple assay endpoints where this one serves a reporter gene function. To generalize the intended target to other relatable targets, this assay endpoint is annotated to the dna binding intended target family, where the subfamily is nuclear respiratory factors.
Human liver HepG2 cells are transiently transfected with multiple reporter transcription units (MRTUs) in 6-well plates using FuGene 6 reagent (Roche; 3 ml FuGene/1 mg DNA). The MRTU constructs are regulated by a cis-regulating element (promoter). […] A major difference between the CIS and TRANS system is that in CIS activities of endogenous TFs are measured, whereas the TRANS assay evaluates changes in activities of exogenous, chimeric NR-Gal4 proteins. […] At the end of 24 hour incubation, total RNA was isolated using TriZol reagent (Invitrogen). The isolated RNA is then reverse-transcribed using oligo(dT) primer and Mo-MLV reverse transcriptase (Invitrogen) with DNAse I (Ambion) treatment for 30 min. The one-tenth of the produced cDNA was amplified by PCR using Taq DNA polymerase (Invitrogen) and two reporter sequence-specific primers. The PCR products were fluorescently labeled by primer extension with 6-arboxyfluorescein (6-FAM) 5'-labeled reporter sequence-specific primer (2 min at 95 C, 20 s at 68 C and 10 min at 72 C) and these products were digested with 5U of HpaI (New England Biolabs) for 2h at 37 C. The fragments were purified using Qiaquick PCR columns (Qiagen), analyzed on an ABI 3130xL genetic analyzer (Applied Biosystems) with peak positions identified by using a set of X-rhodamine (ROX)-labeled MapMarker1000 molecular weight standards (BioVentures). The raw capillary electrophoresis data was processed using Attagraph software (Attagene).

outcome, inactive:
CCCCCCCC(=O)OCCCCCC
C1=CC2C3C=CC(C3)C2C1 (stereo not given)
OC[C@H]1O[C@@H]2O[C@H]3[C@H](O)[C@@H](O)[C@@H](O[C@H]4[C@H](O)[C@@H](O)[C@@H](O[C@H]5[C@H](O)[C@@H](O)[C@@H](O[C@H]6[C@H](O)[C@@H](O)[C@@H](O[C@H]7[C@H](O)[C@@H](O)[C@@H](O[C@H]8[C@H](O)[C@@H](O)[C@@H](O[C@H]9[C@H](O)[C@@H](O)[C@@H](O[C@H]1[C@H](O)[C@H]2O)O[C@@H]9CO)O[C@@H]8CO)O[C@@H]7CO)O[C@@H]6CO)O[C@@H]5CO)O[C@@H]4CO)O[C@@H]3CO
CCCSc1ccc2nc(NC(=O)OC)[nH]c2c1
C=CC(=O)OCCC#N
CCCCCCC(=O)c1ccccc1
CC(C)NCC(O)COc1ccc(CC(N)=O)cc1 (stereo not given)
C1CCOC1
Cc1cc(S(=O)(=O)O)ccc1N=Nc1c(O)ccc2ccccc12
CCCC(C)C(O)CC (stereo not given)
Brc1ccc(Br)c(Br)c1
O=Cc1ccccc1S(=O)(=O)O
C[Si]1(C)O[Si](C)(C)O[Si](C)(C)O1
CN1C(=O)c2ccccc2C1=O
Cc1ccc(C)o1
CCCC(=O)OC(C)(C)Cc1ccccc1
CN(C)CCOc1ccc(/C(=C(/CCCl)c2ccccc2)c2ccccc2)cc1
CCCCCC(=O)CC
Clc1cc(Cl)c(-c2c(Cl)c(Cl)cc(Cl)c2Cl)cc1Cl
C=C[Si]1(C)O[Si](C)(C=C)O[Si](C)(C=C)O[Si](C)(C=C)O1 (stereo not given)
Cc1cc(=O)oc2cc(N(C)C)ccc12
CC(=O)C(C)O (stereo not given)
C=CC(=O)OCCCC
CC=Cc1ccc(OCC)c(O)c1
c1ccc(CN(Cc2ccccc2)Cc2ccccc2)cc1
CSCCC=O
Cc1occc(=O)c1OC(=O)C(C)C
CC(=O)C1(C)CC2=C(CCCC2(C)C)CC1C (stereo not given)
CCCCCCCC(=O)OCC(O)CO (stereo not given)
CCOC(=O)CN
C=Cc1ccc(C)cc1
O=C(O)c1cc(C(=O)O)cc([N+](=O)[O-])c1
CCCCCCCCCC(C)C=O (stereo not given)
OCc1cccc(Oc2ccccc2)c1
CCC(Cl)C(Cl)C(Cl)CC(Cl)C(Cl)C(C)Cl (stereo not given)
CCN(CC)C(=O)N(CC)CC

AC50, active:
CCOC(=O)C(C#N)=C(c1ccccc1)c1ccccc1 55.2 µM
CSc1c(Cl)c(Cl)c(Cl)c(Cl)c1Cl 169 µM
Clc1ccc(C(c2ccccc2Cl)C(Cl)Cl)cc1 (stereo not given) 44.2 µM
C=Cc1ccncc1 37.5 µM
